From PubChem BioAssay come the findings set out here.

Assay [1] in a line: inhibitors of TNFa-induced NFkB p65 translocation, primary screen, imaging, HUVEC, MLSMR starter and 10KST1 sets (AID 438;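 active = inhibition above 20% together with a positive visual image hit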;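 also: compound added about 3h40 before a 20 min TNFalpha stimulation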;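 as to inhibition: signal is the nuclear over cytoplasmic p65 intensity ratio per well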). The conditions noted are these: HUVEC TNFa-induced p65 nuclear translocation; cell count: measured here: nuclei count (cytotoxicity indicator), at 2.08 µM; inhibition: at 2 µM, stronger effect = higher value, 0% TNFa-plus-vehicle, 100% no-TNFa wells.
Assay [2] in a line: reduction of polyQ htt aggregates in cells – imaging, exon1htt(103Q)mCFP cells, high-content imaging, primary screen (AID 483;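 active = visual image review flags a hit and inhibition of aggregation exceeds 20%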;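 also: compound exposure lasted 3 days before fixation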;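 as to nuclei count: percent of the per-plate median nuclei count of sample wells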). The conditions noted are these: exon1htt(103Q)mCFP cell line, aggregate imaging, at 2 µM; inhibition of aggregation: stronger effect = higher value; nuclei count: measured here: cell count, toxicity.
Assay [3] can be described thus: endothelial E-selectin expression blockers – imaging, HUVEC, immunofluorescence, MLSMR starter and 10KST1 sets, primary screen (AID 487;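 active = visually confirmed hit in the image check and inhibition above 20%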;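 as to inhibition: signal is fraction of cell area covered by stained E-selectin grains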;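 as to nuclei count: 100% = median nuclei count of all wells on the same plate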). The following applies: HUVEC TNFalpha-induced E-selectin immunofluorescence imaging, at 2 µM; inhibition: stronger effect = higher value; nuclei count: measured here: cell number, toxicity.
Assay [4] addresses Voltage-gated potassium channel subunit beta-2 (Rattus norvegicus) (UniProt P62483). Description: inhibitors of rat Kvbeta2 reductase activity – biochemical, NADPH fluorescence, primary screen (AID 622;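 active = fluorescence slope higher than the sample average by over 3 SD, cut at about -0.22 in these data, passing the limit was not always enough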;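 also: slope of raw intensity against log time taken from 70 to 1610 s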). The conditions noted are these: recombinant KvBeta, 4-cyanobenzaldehyde reduction, at 10 µM, stronger effect = higher value.
Assay [5] shares this target. The assay is described as follows: enhancers of rat Kvbeta2 NADPH turnover – biochemical, NADPH fluorescence, primary screen (AID 623).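 Also: fluorescence intensity change per second fitted from 20 to 320 s.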 The conditions noted are these: Recombinant KvBeta, NADPH fluorescence decrease slope, 10 min; at 10 µM; stronger effect = lower value.
In assay [6] the target is Alpha-2C adrenergic receptor (Homo sapiens) (UniProt P18825). Description: compounds altering alpha2C-coupled GIRK flux – cell-based, HEK293 alpha2C/GIRK1/2, thallium flux, primary screen (AID 624;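 active = fluorescence slope after compound addition differing from the mean of all screened samples at 99.7% confidence, in either direction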;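 also: slope of fluorescence ratio to pre-addition baseline per second over 15 to 24 s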). The conditions noted are these: thallium flux BTC fluorescence, at 10 µM, actives lie on both sides.
Alpha-2C adrenergic receptor (Homo sapiens), sequence (P18825 whole entry, looked up): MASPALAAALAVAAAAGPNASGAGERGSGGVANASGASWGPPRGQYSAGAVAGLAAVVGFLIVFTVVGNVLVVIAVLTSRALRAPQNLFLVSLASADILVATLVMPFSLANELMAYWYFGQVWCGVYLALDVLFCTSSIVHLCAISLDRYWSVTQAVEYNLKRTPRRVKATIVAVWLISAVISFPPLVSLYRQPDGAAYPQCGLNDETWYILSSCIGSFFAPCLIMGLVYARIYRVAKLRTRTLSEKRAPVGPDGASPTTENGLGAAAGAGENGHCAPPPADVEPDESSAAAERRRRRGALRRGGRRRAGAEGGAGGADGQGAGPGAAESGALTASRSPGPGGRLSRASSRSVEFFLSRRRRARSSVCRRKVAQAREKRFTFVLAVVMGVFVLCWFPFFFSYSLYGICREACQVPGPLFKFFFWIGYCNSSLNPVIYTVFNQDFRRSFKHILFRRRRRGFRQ
A short description of assay [7]: blockers of RIG-like receptor reporter activation – cell-based, Sendai virus stimulus, luciferase, 10K MLSCN set, TLR/RLR signaling modifier project, primary screen (AID 602276;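 active = inhibition at or above 50% at 10 µM; inactive = inhibition below 50%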;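 also: firefly luciferase from ISG56 promoter only with Renilla not read in this screen; 0% = Sendai virus plus DMSO and 100% = medium plus DMSO without virus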). The conditions noted are these: HEK293 RL24 IRF3 luciferase reporter, at 10 µM, stronger effect = higher value.
The nature of assay [8]: TLR3 IRF3 reporter activation blockers – cell-based, poly I:C stimulus, luciferase, 10K MLSCN set, primary screen (AID 602277;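 active = inhibition of the reporter signal at or above 50%; inactive = inhibition below 50%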). The following applies: HEK293-TLR3 RL24 IRF3 luciferase reporter, at 10 µM, stronger effect = higher value. For orientation: A reporter such as luciferase makes a cellular process visible.

Active and inactive are the calls of the source.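 The calls were made as follows, unless noted: active = NADPH fluorescence slope more negative than the mean of all samples by about 3 SD, 99.7% confidence; inactive = the rest.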

Voltage-gated potassium channel subunit beta-2 (Rattus norvegicus), sequence (P62483 whole entry, looked up): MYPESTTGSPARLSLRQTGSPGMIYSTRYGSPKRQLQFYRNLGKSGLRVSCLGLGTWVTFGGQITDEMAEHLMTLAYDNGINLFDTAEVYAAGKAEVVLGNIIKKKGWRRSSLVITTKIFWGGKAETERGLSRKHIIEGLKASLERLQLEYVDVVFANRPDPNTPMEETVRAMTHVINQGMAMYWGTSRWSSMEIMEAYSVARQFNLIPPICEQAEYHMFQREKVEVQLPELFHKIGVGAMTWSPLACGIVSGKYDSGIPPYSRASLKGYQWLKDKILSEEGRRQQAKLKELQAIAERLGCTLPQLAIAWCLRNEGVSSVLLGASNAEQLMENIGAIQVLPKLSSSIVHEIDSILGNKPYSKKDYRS

For the molecule `CCOC(=O)c1cnn(-c2sc(C(=O)OCC)c(C)c2C(=O)OCC)c1N`, the cell count in assay [1] turned out to be 451. The inhibition (commonly the relative decrease from the control value, in per cent) in assay [1] was -1.9% (inactive); in assay [3] it was -5.8% (inactive); in assay [7], 7.68% (inactive); in assay [8], -49.4% (inactive). Moreover, the inhibition of aggregation in assay [2] was -35.1% (inactive). Moreover, the nuclei count in assay [2] was found to be 99.7%; in assay [3] it was 115%. Further, in assay [4], the fluorescence slope is -0.517 (inactive). Also, the NADPH fluorescence slope in assay [5] is 2.2e-05 (inactive). Also, in assay [6], the slope is 0.00627 (inactive).

Regarding `O=C(O)CC(NC(=O)c1ccccc1NC(=O)c1ccccc1)C(=O)O` (centres undefined), the cell count in assay [1] worked out at 284. Besides, the inhibition in assay [1] was -0.3% (inactive); in assay [3], 22.6% (inactive); in assay [7], -6.91% (inactive); in assay [8] it was -15.2% (inactive). The inhibition of aggregation in assay [2] was 8.8% (inactive). Further, the nuclei count in assay [2] turned out to be 111%; in assay [3], 90%. In assay [4], the fluorescence slope is -0.403 (inactive). The NADPH fluorescence slope in assay [5] was 1.9e-05 (inactive). In addition, in assay [6], the slope was 0.00592 (inactive).

For `CCN1CCN(CCCNC(=O)C2c3ccccc3C(=O)N(C)C2c2ccc(OC)cc2)CC1` (centres undefined), the cell count in assay [1] was found to be 567. The inhibition in assay [1] is 15.4% (inactive); in assay [3] it was 31.9% (inactive); in assay [7], 2.59% (inactive); in assay [8] it was 14% (inactive). For the same molecule, the inhibition of aggregation in assay [2] is -1.2% (inactive). In addition, the nuclei count in assay [2] stood at 82.8%; in assay [3], 93.8%. In assay [4], the fluorescence slope is -0.504 (inactive). Besides, in assay [5], the NADPH fluorescence slope was -1.6e-06 (inactive). For the same molecule, the slope in assay [6] was 0.00453 (inactive).

On to `O=S(=O)(Nc1nc2ccccc2nc1NCc1ccco1)c1ccc(Cl)cc1`, for which the cell count in assay [1] stood at 481. Further, the inhibition in assay [1] is 0.9% (inactive); in assay [3] it was 8.2% (inactive); in assay [7], 19.4% (inactive); in assay [8], 18.7% (inactive). Moreover, in assay [2], the inhibition of aggregation is 4.8% (inactive). Besides, the nuclei count came to 101% in assay [2] and 129% in assay [3]. In assay [4], the fluorescence slope is -0.448 (inactive). In addition, in assay [5], the NADPH fluorescence slope was -6.1e-05 (inactive). Moreover, the slope in assay [6] was 0.00347 (inactive).

With `CCCCN(C)CCCNC(=O)CC1Oc2ccccc2NC1=O` (centres undefined), the cell count in assay [1] was found to be 585. Further, the inhibition was -2.7% (inactive) in assay [1], -11.7% (inactive) in assay [3], 13.8% (inactive) in assay [7] and 36.6% (inactive) in assay [8]. For the same molecule, in assay [2], the inhibition of aggregation is 18.9% (inactive). Further, the values for the nuclei count in assay [2] and in assay [3] were 104% and 131%, respectively. The fluorescence slope in assay [4] was -0.493 (inactive). Besides, the NADPH fluorescence slope in assay [5] is 1.6e-05 (inactive). The slope in assay [6] is 0.00638 (inactive).

Regarding `Cc1cc(NC(=O)c2cccc(S(=O)(=O)N3CC(c4ccccc4)CC3=O)c2)no1` (centres undefined), in assay [1], the cell count was determined as 873. The inhibition in assay [1] was -1.2% (inactive); in assay [3] it was -44.9% (inactive); in assay [7], 8.54% (inactive); in assay [8], 25.9% (inactive). Also, the inhibition of aggregation in assay [2] was 2.3% (inactive). For the same molecule, the values for the nuclei count in assay [2] and in assay [3] were 107% and 121%, respectively. For the same molecule, the fluorescence slope in assay [4] is -0.562 (inactive). Besides, in assay [5], the NADPH fluorescence slope is -5.1e-05 (inactive). In addition, the slope in assay [6] is 0.00664 (inactive).

For `C=CCc1c(C)nc(SC)nc1Nc1ccc(C(=O)O)cc1`, in assay [1], the cell count is 497. Further, the inhibition in assay [1] was 7.2% (inactive); in assay [3], -41.5% (inactive); in assay [7], 4.8% (inactive); in assay [8], 21.7% (inactive). For the same molecule, the inhibition of aggregation in assay [2] was 7.3% (inactive). In addition, the results for the nuclei count in assay [2] and in assay [3] were 106% and 118%, respectively. Moreover, in assay [4], the fluorescence slope is -0.488 (inactive). In assay [5], the NADPH fluorescence slope was -3.9e-05 (inactive). In addition, the slope in assay [6] is 0.00683 (inactive).

As to `CC(=O)c1ccc(NS(=O)(=O)c2ccccc2)cc1`, in assay [1], the cell count was 554. Besides, the inhibition is -4.8% (inactive) in assay [1], -59.1% (inactive) in assay [3], -17.2% (inactive) in assay [7] and 7.05% (inactive) in assay [8]. Further, the inhibition of aggregation in assay [2] is 0.4% (inactive). For the same molecule, the results for the nuclei count in assay [2] and in assay [3] were 62.8% and 92.5%, respectively. The fluorescence slope in assay [4] is -0.467 (inactive). Further, in assay [5], the NADPH fluorescence slope was 3.9e-05 (inactive). Moreover, the slope in assay [6] is 0.00323 (inactive).

Regarding `Cc1cccc(Cn2c(SCCN3CCCCC3)nc3c2c(=O)[nH]c(=O)n3C)c1`, the cell count in assay [1] amounted to 497. The inhibition in assay [1] was 6.4% (inactive); in assay [3], 1.7% (inactive); in assay [7], -12% (inactive); in assay [8] it was 3.02% (inactive). Also, in assay [2], the inhibition of aggregation is -13.5% (inactive). Moreover, the nuclei count in assay [2] was 82.4%; in assay [3] it was 95.1%. The fluorescence slope in assay [4] is -0.442 (inactive). Moreover, the NADPH fluorescence slope in assay [5] was 3.2e-05 (inactive). In assay [6], the slope was 0.00451 (inactive).

`CCOC(=O)c1cc2c(=O)n3ccccc3nc2n(Cc2ccccc2)c1=N`: in assay [1], the cell count turned out to be 913. The inhibition was 11.3% (inactive) in assay [1], -109% (inactive) in assay [3], 6.32% (inactive) in assay [7] and 33.2% (inactive) in assay [8]. The inhibition of aggregation in assay [2] was 19.9% (inactive). The nuclei count in assay [2] came out at 102%; in assay [3] it was 117%. Also, the fluorescence slope in assay [4] was -0.364 (inactive). Besides, the NADPH fluorescence slope in assay [5] is -2.8e-05 (inactive). In addition, in assay [6], the slope is 0.00332 (inactive).

For `COc1ccccc1NC(=O)C1=C(C)Nc2nc(CCCO)nn2C1c1cccnc1` (centres undefined), the cell count in assay [1] amounted to 318. The inhibition was 1.6% (inactive) in assay [1], -30.7% (inactive) in assay [3], 6.83% (inactive) in assay [7] and 5.25% (inactive) in assay [8]. Also, the inhibition of aggregation in assay [2] was 10.7% (inactive). Moreover, the nuclei count in assay [2] turned out to be 102%; in assay [3], 114%. The fluorescence slope in assay [4] was -0.631 (inactive). Further, the NADPH fluorescence slope in assay [5] was -3.9e-05 (inactive). Besides, in assay [6], the slope was 0.00626 (inactive).

Turning to `CCn1c(C(=O)N2CCC(C(=O)N3CCN(c4ccccn4)CC3)CC2)cc2sccc21`, the cell count in assay [1] was 663. The inhibition was -12.8% (inactive) in assay [1], -79.6% (inactive) in assay [3], -5.71% (inactive) in assay [7] and -29% (inactive) in assay [8]. Besides, the inhibition of aggregation in assay [2] was 27.4% (inactive). Also, the nuclei count in assay [2] stood at 105%; in assay [3] it was 121%. Also, in assay [4], the fluorescence slope is -0.578 (inactive). In addition, the NADPH fluorescence slope in assay [5] was -4.7e-05 (inactive). Further, in assay [6], the slope is 0.00642 (inactive).

For `CC1(C)NC(=O)N(CCOc2cccc(Cl)c2Cl)C1=O`, the cell count in assay [1] was 411. Moreover, the inhibition in assay [1] is -1.1% (inactive); in assay [3], -35.1% (inactive); in assay [7], 16.8% (inactive); in assay [8] it was 18.5% (inactive). Besides, in assay [2], the inhibition of aggregation is 1.3% (inactive). For the same molecule, the nuclei count in assay [2] was determined as 98%; in assay [3], 92.1%. In assay [4], the fluorescence slope was -0.338 (inactive). In addition, in assay [5], the NADPH fluorescence slope is -6.5e-06 (inactive). In addition, the slope in assay [6] is 0.00521 (inactive).

Consider `CCN(C(=O)c1c(OC)cccc1OC)c1nnc(-c2cccnc2)s1`, for which, in assay [1], the cell count came to 892. Further, the inhibition in assay [1] was 3.3% (inactive); in assay [3], -49.6% (inactive); in assay [7], 8.32% (inactive); in assay [8] it was 18.6% (inactive). Moreover, in assay [2], the inhibition of aggregation is -35.8% (inactive). Moreover, the nuclei count in assay [2] is 105%; in assay [3] it was 137%. Moreover, the fluorescence slope in assay [4] is -0.336 (inactive). In assay [5], the NADPH fluorescence slope was -3.4e-05 (inactive). Further, the slope in assay [6] is 0.00467 (inactive).
